Screening data as filed in PubChem.
LDHA inh: blocks human lactate dehydrogenase A; P00338; purified LDHA, NADH/diaphorase-resazurin fluorescence; stronger effect = lower value; activity change, % (values are at about 110 or 230 µM); 480,000 compounds, 0.15% hits; AID 1347041; in the data active = activity change below about -30%; inconclusive = mostly about -25% to -30%;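 note: plate controls were DMSO wells for no effect and wells without enzyme for full effect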
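Human LDH5 at 2 nM final in Tris HCl pH 7.4 with 0.06 mM NADH and 0.2 mM pyruvate, reacted 5 minutes at room temperature. Remaining NADH coupled via diaphorase/resazurin; resorufin fluorescence read at 0 and 20 minutes, normalized to enzyme-free and DMSO wells.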
PINK1 expr mod: changes PINK1 expression; PINK1 immunofluorescence, high-content cytometry, 24 h; Potency, µM (titrated, usually from 76.6 µM), without a hit: at the top dose activation (PINK1 increase), most hits filed as activators; 410,000 compounds, 0.2% hits; active = well fitted activation curve with a large enough effect; inconclusive = small, poorly fitted or top-dose-only effect; cell line not stated here; note: potency is the fitted concentration of half-maximal effect; % of control where 0% means no effect; nearly all actives have a fitted effect of over 65% in size
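Cells are seeded, rested 12 hours, then given compound at five concentrations or DMSO for 24 hours. After fixation, blocking and antibody staining, PINK1 amount and mitochondrial localization are scored; CCCP serves as control.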
Vif-APOBEC3F blk: blocks the Vif interaction with APOBEC3F; Potency, µM (series often up to 46.1 µM), for the others: top-dose activity, negative = active; AID 602313; HeLa A3F-eYFP + Vif (tagged APOBEC3F with the HIV-1 protein that degrades it), YFP fluorescence increase; 390,000 compounds, 0.2% hits; note: potency is the fitted concentration of half-maximal effect; % of control where 0% means no effect; nearly all actives have a fitted effect of over 65% in size
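HeLa cells stably expressing Vif plus C-terminally eYFP-tagged A3F were seeded, incubated overnight at 37 deg C, dosed with compound, incubated overnight again at 37 deg C. Yellow fluorescence (Ex 488/Em 500-530) reported blocked Vif-mediated A3F-eYFP degradation.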
Vif-A3G inh: blocks the Vif interaction with human APOBEC3G; 410,000 compounds, 0.076% hits; AID 602310; Q9HC16; HeLa A3G-eYFP + Vif (tagged APOBEC3G with the HIV-1 protein that degrades it), YFP fluorescence, overnight; Potency, µM (series often up to 46.1 µM), inactives show at the highest dose activity, negative = active, most hits filed as inhibitors; note: potency is the fitted concentration of half-maximal effect; % is set by controls: 0 for no effect and ±100 for the full control effect; nearly all actives have a fitted effect of over 60% in size
Target sequence (Q9HC16 whole entry, looked up): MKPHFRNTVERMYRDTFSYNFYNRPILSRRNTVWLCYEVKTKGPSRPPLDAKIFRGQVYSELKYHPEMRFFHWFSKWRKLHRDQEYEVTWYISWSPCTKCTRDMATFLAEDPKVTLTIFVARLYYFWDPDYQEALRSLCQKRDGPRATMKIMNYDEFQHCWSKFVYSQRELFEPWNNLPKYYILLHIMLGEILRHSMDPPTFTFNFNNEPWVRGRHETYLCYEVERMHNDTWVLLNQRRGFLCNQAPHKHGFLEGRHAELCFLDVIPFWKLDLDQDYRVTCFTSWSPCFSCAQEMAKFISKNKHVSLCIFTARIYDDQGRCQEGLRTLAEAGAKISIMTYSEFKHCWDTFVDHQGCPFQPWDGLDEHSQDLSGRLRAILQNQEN
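HeLa cells stably expressing Vif and C-terminally eYFP-tagged A3G, seeded overnight at 37 deg C, then exposed to compound by pintool overnight at 37 deg C. Rise in yellow fluorescence (Ex 488/Em 500-530, Acumen) marks blocked Vif-driven A3G degradation.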
Akt phos inh: inhibitors of Akt phosphorylation | Neuro2A IGF-stimulated pAkt S473 HTRF, 20 min; stronger effect = lower value | activity change, % for hits at 50 µM | 360,000 compounds, 0.32% hits; in the data active = activity change below about -80%; inconclusive = mostly about -51% to -80%; note: % is set by controls: 0 for no effect and ±100 for the full control effect
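Neuro2A cells in DMEM with 0.5% FBS, overnight at 37 deg C, given compound at single 50 µM final, then IGF (6 nM final) for 20 min at 37 deg C. Lysed; phospho-Akt Ser473 by HTRF after 24 h, 665/615 ratio.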
Glioma ERSR ind: inducers of ER stress response in human glioma cells; U87-MG GRP78 promoter luciferase reporter, 16 h; Potency, µM, without a hit: at the top dose activation, hits mostly activators; 420,000 compounds, 0.02% hits; AID 602332; note: potency is the fitted concentration of half-maximal effect; series mostly up to about 76 µM; % of control where 0% means no effect; nearly all actives have a fitted effect of over 35% in size
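Stably transfected U87-MG glioma cells carrying a GRP78-based luciferase sensor; 16 h compound incubation. Luminescence end-point read 10 min after Bright-Glo addition at room temperature.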
Active calls of the source: *; i = inactive; ? = inconclusive; nt = no result shown; ! = a repeat was not active; [ ] = another dose, or the depositor's remark. Most compounds without a hit are left out; they make up all but 0.74% or so of the library. Unless noted, calls come from the whole dose curve; as a rule, active = well fitted curve in the direction sought with a large enough effect; inconclusive = small, poorly fitted or top-dose-only effect, or another doubt; inactive = no such curve, though single readings can be large; an effect the other way counts as inactive or inconclusive.

SMILES	LDHA inh	PINK1 expr mod	Vif-APOBEC3F blk	Vif-A3G inh	Akt phos inh	Glioma ERSR ind
CN(Cc1nc2ccccc2s1)c1ncc(C(F)(F)F)cc1Cl	-0.9	nt	nt	nt	nt	nt
S=C(NCc1ccco1)N/N=C/c1ccc(Cl)cc1	3.9	9.5%	-19.1%	-1.2%	i	2.5%
CSc1nsc(/C=C/Nc2ccc(C)c(C)c2)c1C#N	3.7	2.9%	?	-30.5%	i	3.0%
Cc1nnc(SCC(=O)Nc2ccc(OC(F)F)c(Cl)c2)n(N)c1=O	-36.0*	0.8%	-6.4%	-8.4%	i	2.9%
O=C(c1cc2ccccc2oc1=O)N1CCCN(C2CC2)CC1	-5.0	nt	nt	nt	nt	nt
Cc1cc(C)c(NC(=O)C2CCCN2C)c(C)c1 (stereo not drawn)	-9.0	-0.8%	nt	-3.7%	-101.2%*	-3.0%
Cc1n[nH]c(C)c1S(=O)(=O)N1CCCC(C(=O)N2CCN(c3ccc(Cl)cc3)CC2)C1 (stereo not drawn)	-5.1	-0.1%	-11.0%	0.6%	i	-6.3%
Cc1ccc2c(c1)NC(=O)CC(c1ccccc1)=N2	0.8	-0.8%	-1.8%	0.2%	i	3.4%
COc1ccccc1C(=O)NCc1ccccc1	2.2	-1.6%	3.6%	-9.6%	-106.1%*	-5.2%
Oc1cccc(/C=N/n2c(C3CCCCC3)n[nH]c2=S)c1	-3.3	3.3%	-5.2%	-1.5%	i	-1.2%
Cc1cccc(Nc2nn3c(=O)c4ccccc4nc3s2)c1	-9.9	-0.9%	4.2%	-6.3%	-101.6%*	4.4%
Cc1nonc1C(=O)N/N=C/c1ccc(O)c(O)c1	8.5	14.0%	11.0%	-1.8%	i	35.5µM*
COc1ccc(-c2c(C)c3cc(OS(=O)(=O)c4ccc(C)cc4)ccc3oc2=O)cc1OC	5.8	nt	nt	nt	nt	nt
Cc1ccc(N(CC(=O)NCc2ccncc2)S(=O)(=O)c2ccc(Cl)cc2)cc1C	-1.1	nt	nt	nt	nt	nt
O=C(Nc1ccc(Cl)cc1)Nc1nnc(CSCc2ccccc2Cl)s1	-6.4	39.8µM*	0.4%	-1.6%	i	-5.3%
Cc1cc2c(c(=O)o1)C(C(C)C)C(C#N)=C(N)O2 (stereo not drawn)	-1.1	-1.5%	7.3%	5.2%	-99.8%*	-3.3%
Fc1ccccc1Nc1nc2ccccc2n2nnnc12	-8.8	11.2%	25.1µM*	-27.2%	i	2.8%
Oc1ccc(CNc2ccc(F)cc2F)c2cccnc12	26.2	nt	nt	nt	nt	nt
CCn1c(CSc2nccn2C)nc2cc(C(=O)O)ccc21	6.8	0.4%	-7.7%	5.1%	i	-3.8%
O=C(/C=C/c1ccc(Cl)cc1)NCCN1CCOCC1	-1.5	-4.0%	-4.3%	2.2%	-95.3%*	0.1%
CC(C)CN(C(=O)COC(=O)c1ccc([N+](=O)[O-])s1)c1c(N)n(Cc2ccccc2)c(=O)[nH]c1=O	-3.7	39.8µM*	?	?	i	-4.9%
COc1ccc(C(C)NC(=O)Cc2ccsc2)cc1F (stereo not drawn)	1.2	nt	nt	nt	nt	nt
N=c1n(CC(=O)c2ccc([N+](=O)[O-])cc2)c2ccccc2n1Cc1ccccc1	-2.4	?	12.6µM*	?	i	-3.3%
COc1cccc(-n2c(C)c(C)c3c2ncn2nc(-c4cccs4)nc32)c1	-36.0*	nt	nt	nt	nt	nt
CSc1nn(Cc2cccc(F)c2)c(N(C(C)=O)C(C)=O)c1S(=O)(=O)c1ccccc1	-31.6*	20.9%	-4.1%	-15.9%	nt	-5.0%
SMILES	LDHA inh	PINK1 expr mod	Vif-APOBEC3F blk	Vif-A3G inh	Akt phos inh	Glioma ERSR ind
O=C(COC(=O)c1cc2c(s1)CCCC2)Nc1ccc(Cl)cc1	16.2	nt	nt	nt	nt	nt
O=[N+]([O-])c1ccc(NNC(=S)Nc2ccc(F)cc2)cc1	5.6	14.1µM*	-4.8%	0.0%	i	5.1%
COc1ccccc1Oc1nc2c(C)cccn2c(=O)c1/C=C(\C#N)c1nc2ccccc2[nH]1	12.8	25.1µM*	2.9%	-22.5%	nt	-0.8%
CC1(C)N([O-])C(c2cccs2)=C[N+]1=O	-8.3	1.7%	6.6%	1.2%	-123.8%*	-3.8%
O=C(Nc1ccc(Cl)cn1)c1cccc(S(=O)(=O)N2CCCCCC2)c1	-4.5	-0.6%	0.1%	20µM*	i	-5.5%
COCCN(C(=O)c1ccco1)C(C(=O)NC1CCCC1)c1cccs1 (stereo not drawn)	-3.6	1.1%	nt	-3.9%	-91.6%*	-2.2%
Cn1c(N)c(C(=O)COC(=O)C2CCCC2)c(=O)n(C)c1=O	0.8	-1.1%	1.3%	4.1%	i	-0.4%
O=C(N/N=C/c1cc([N+](=O)[O-])ccc1O)c1c[nH]c2ccccc12	-5.7	35.5µM*	2.5%	0.0%	i	-2.4%
CCOC(=O)c1[nH]c(C)c(C(=O)OCC(=O)NC2CCS(=O)(=O)C2)c1C (stereo not drawn)	-4.7	-0.7%	2.2%	-0.5%	i	-4.6%
NC(=O)NC(=O)CCN1CCOC(c2ccc(Br)cc2)C1 (stereo not drawn)	-0.5	nt	nt	nt	nt	nt
CC(=O)N1CCC(NC(=O)Cn2c(C)cc3ccccc32)CC1	1.1	nt	nt	nt	nt	nt
COC(=O)c1sccc1-c1ccc(C(=O)Nc2ccccc2)o1	-0.3	-1.4%	13.4%	0.2%	-128.2%*	7.4%
CCC(=Nc1ccc(Cc2ccncc2)cc1)c1c(O)n(C)c(=O)n(C)c1=O	-4.9	0.5%	1.1%	4.1%	-120.7%*!	-3.2%
CCN(CC)S(=O)(=O)c1cc(C(=O)Nc2nncs2)c(Cl)cc1Cl	-2.3	5.2%[38.3 µM]	-1.4%	0.2%	i	-3.7%
Nc1cc(Nc2ccccc2)c2nonc2c1[N+](=O)[O-]	-10.7	44.7µM*	?	?	i	-4.3%
COc1cccc(NC(=O)c2ccc3snnc3c2)c1	-1.2	0.0%	-0.8%	-0.8%	-112.6%*	8.8%
COc1cc(/C=C(\C#N)c2nc3ccccc3s2)ccc1OCC(=O)Nc1ccccc1	4.2	2.6%	?	10µM*	i	11.3%
Cc1sc(NC(=O)c2ccccc2)c(C(c2cccs2)N2CCOCC2)c1C (stereo not drawn)	6.9	nt	nt	nt	nt	nt
COc1cc(/C=C(/C#N)c2nc3ccccc3[nH]2)ccc1OCC(=O)Nc1ccccc1C(C)C	-2.8	?	10µM*	-14.1%	i	10.6%
CCOC(=O)CSc1nnc([C@@H](NC(=O)OC(C)(C)C)C(C)C)o1	-3.6	1.0%	2.0%	-1.2%	i	-0.7%
Cc1cc2oc(C(=O)N3CCOC34CCN(C)CC4)cc(=O)c2cc1C	1.5	nt	nt	nt	nt	nt
CC(C)n1nc(C(=O)N2CCc3ccccc3C2)c2ccccc2c1=O	7.1	nt	nt	nt	nt	nt
O=C(NC(=S)N1CCCc2ccccc21)c1ccccc1	7.0	-0.3%	4.9%	5.5%	-114.4%*	7.2%
CCc1cc(=O)oc2c(C)c(O)c(CN3CCCCC3)cc12	-3.5	-2.6%	-9.6%	-0.5%	-93.2%*	-3.7%
COc1ccc(CC(=O)Nc2nnc(SCc3ccccc3)s2)cc1S(=O)(=O)N1CCOCC1	-2.8	-0.2%	-0.6%	-4.6%	-110.2%*	1.7%
Cc1ccn2cc(CNC(=O)Cc3cn(C)c4ccccc34)nc2c1	11.1	nt	nt	nt	nt	nt
CCOC(=O)c1c(C)[nH]c(C(=O)OCC(=O)NC2CCS(=O)(=O)C2)c1C (stereo not drawn)	-4.4	-0.7%	-8.0%	2.9%	-112.5%*	1.0%
